In article PMC7819943, “Rice protein-binding microarrays: a tool to detect cis-acting elements near promoter regions in rice”:
Over roughly 68,000 sequences, “fluorescence intensity (a.u.)” has its median near 9,100; the highest 2% begin near 16,000. The list comes from a sample in which the highest values are over-represented; it also holds similar and randomly drawn sequences.

The sequences below were run against OsWRKY34 (Oryza sativa, UniProt Q0JBA9 1-250) (assay: protein-binding microarray (RPBM); PBS, 2% BSA, 51.3 ng/ul salmon testes DNA, 50 uM zinc acetate, 200 nM TF, 25 C, 1 h; high values mean tight binding). Details: protein: recombinant; tags: N-terminal polyhistidine and DsRed monomer fusion (pET32a); label: CyDye5-dUTP incorporated in the synthesized complementary strand; 3' TTTTT single-stranded linker to array surface; dsDNA, one strand shown.
Sequence of OsWRKY34 (Q0JBA9 entry or part of it): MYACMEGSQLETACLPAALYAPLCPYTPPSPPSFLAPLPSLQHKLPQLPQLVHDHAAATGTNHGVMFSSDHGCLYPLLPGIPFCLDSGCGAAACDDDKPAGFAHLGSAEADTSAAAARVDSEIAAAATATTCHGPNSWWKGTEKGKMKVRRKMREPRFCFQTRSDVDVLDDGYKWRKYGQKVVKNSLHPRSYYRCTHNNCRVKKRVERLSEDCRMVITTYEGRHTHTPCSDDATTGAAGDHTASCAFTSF
In short: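 For the binding signal, per-feature fluorescence intensity was read in arbitrary units on an Axon 4000B scanner. Before scanning, a 2% BSA-blocked custom Agilent array made double-stranded with Cy5-dUTP was washed after 1 h at 25 °C with 200 nM protein and 50 µM zinc acetate. The proteins were Ni–NTA-purified transcription factors with N-terminal polyhistidine and DsRed fusions, expressed in E. coli BL21-CodonPlus.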

Sequence	binding signal
CGTGGGCCCCACCCGTGCCAGCTCACCTCATCCCCACCACCGGAGTCACCTAGTGCAG	8940 fluorescence intensity (a.u.)
GCAATACACCTGATTTGATACTTCTTCCGATATAATACTCCGGAGTCACCTAGTGCAG	8900 fluorescence intensity (a.u.)
CTCGGCCAAAAAGAGATATCCCTTTCGCGCTCATCTTATCCGGAGTCACCTAGTGCAG	9980 fluorescence intensity (a.u.)
TGGGTTTTACGGTTTTACCCTCTCGGGCTTGAGGGGAGAGCGGAGTCACCTAGTGCAG	47600 fluorescence intensity (a.u.)
GGGATCTGAGGCGCGTTTCTTAATTTGCCTTCTCTTTGAGCGGAGTCACCTAGTGCAG	9220 fluorescence intensity (a.u.)
ATGTGGTTTGGTGAGCGCCGCTGTGCCCACCTAACCCACACGGAGTCACCTAGTGCAG	27300 fluorescence intensity (a.u.)
AATATGTGGGTGATTTGTTGTAATGGAGTATGTGGTGGAGCGGAGTCACCTAGTGCAG	10000 fluorescence intensity (a.u.)
ATATTTGACACCGTTGACTTTTTAGCACATGTTTGACTGTCGGAGTCACCTAGTGCAG	33000 fluorescence intensity (a.u.)
GGGATGTCTTGGCTTTTTTTTTTTCTTCACCGAGCAATCGCGGAGTCACCTAGTGCAG	13400 fluorescence intensity (a.u.)
TTAGTGATTTCTTGTCTCCTGATCATCTGTAGTCTGTAGACGGAGTCACCTAGTGCAG	8160 fluorescence intensity (a.u.)
CTTCTATTTTCTTTCTGCTCTTCTCTTCTCTTGTCTACTTCGGAGTCACCTAGTGCAG	10300 fluorescence intensity (a.u.)
ACCCACCCACCCACCCGGTCTGTCTCCTAACCCCGGTCGCCGGAGTCACCTAGTGCAG	12600 fluorescence intensity (a.u.)
TTTTAACATTTTTCTTGCACTGTTTGACCATTCGTCTTATCGGAGTCACCTAGTGCAG	10400 fluorescence intensity (a.u.)
TTTGTTTTGAGCCGAACAAATCGGTAGTCAGTGGGCGGGGCGGAGTCACCTAGTGCAG	11900 fluorescence intensity (a.u.)
TGTCCTTATCATCTTTGATCAAGTTTTTCTCTTTTCCTATCGGAGTCACCTAGTGCAG	9480 fluorescence intensity (a.u.)
TGTGCTGTGTGGTGTACTGGTGTGTGGGCTTAATAATTGTCGGAGTCACCTAGTGCAG	14200 fluorescence intensity (a.u.)
AACCGAAATCACTTTGGCAGCATGTTTTCCTCTGTAACCACGGAGTCACCTAGTGCAG	9350 fluorescence intensity (a.u.)
GCACCCCTGTTTTCTCAGCGATCATGGCTGTAATACTGAACGGAGTCACCTAGTGCAG	8070 fluorescence intensity (a.u.)
ATTTGCATGACATATATCATTACTACATTATTTTATATAGCGGAGTCACCTAGTGCAG	8930 fluorescence intensity (a.u.)
TTGTTTCTGTTCATTTTTCTCTATAGTACTTGCTAGGTGACGGAGTCACCTAGTGCAG	11500 fluorescence intensity (a.u.)
TATTTAACACCGTTGACTTTTTAGCACATGTTTGACCGTTCGGAGTCACCTAGTGCAG	38200 fluorescence intensity (a.u.)
TCTCTCCATCCATCCCTGCTGCTTCTCCATCTCGCATCTGCGGAGTCACCTAGTGCAG	16700 fluorescence intensity (a.u.)
CAGCGGAGAGCGGCGGCGGCGAGTAGGATGGGGTTTGATTCGGAGTCACCTAGTGCAG	8380 fluorescence intensity (a.u.)
TAATATTAATAAATAAAAAACCAGCGGTCGAACCGTTGACCGGAGTCACCTAGTGCAG	13000 fluorescence intensity (a.u.)
TTTAATGTATGGTGCCGTTGACTTTTTTTATCAATATTTGCGGAGTCACCTAGTGCAG	41200 fluorescence intensity (a.u.)
CCCAGATTCGCCCCGCACCGCACCGCCCTTGGCTCGCCCCCGGAGTCACCTAGTGCAG	8340 fluorescence intensity (a.u.)
AAACAGTTTGACTTTGACTAAAGTTAAAACGTCTTATAACCGGAGTCACCTAGTGCAG	10900 fluorescence intensity (a.u.)

Sequence	binding signal
CCATATTTTAATGTATGACGCCATTGACTTTTTGTCCAACCGGAGTCACCTAGTGCAG	14500 fluorescence intensity (a.u.)
GTTATCAGCTTTTCTTTTTTTTTTGAAATTTCAGATTATTCGGAGTCACCTAGTGCAG	8980 fluorescence intensity (a.u.)
ACGGTGGCGGGGATGTGGAGGGAGGTGCAGGGGTGCGGGGCGGAGTCACCTAGTGCAG	22600 fluorescence intensity (a.u.)
CGCCGCCATTTCCGCCTCTTCTTCTCTTAAACAAAAAGCCCGGAGTCACCTAGTGCAG	10200 fluorescence intensity (a.u.)
ACACCGCACCGCCGCAATCGTTGGCACAAGCTACAACCCTCGGAGTCACCTAGTGCAG	8540 fluorescence intensity (a.u.)
GCGGATTTCCTTTCTAAACGTGCCAACGATGTGTTCTTGTCGGAGTCACCTAGTGCAG	8250 fluorescence intensity (a.u.)
CTCTCTCTATCCATCTCTTTCTCTCTCTCTTACACAACAACGGAGTCACCTAGTGCAG	8150 fluorescence intensity (a.u.)
GTGGTGGTGCGCGGCGGCGGCGGCGGGGAGGGGTGTGTGTCGGAGTCACCTAGTGCAG	24500 fluorescence intensity (a.u.)
CTGCCGCGCTTCGTCGCCGCGCTCGCCCGTCTTTCGCTCTCGGAGTCACCTAGTGCAG	8230 fluorescence intensity (a.u.)
GTCTGAGTACACTTCTGAGGCTTCTTTGGTCGTTTTGGCCCGGAGTCACCTAGTGCAG	9790 fluorescence intensity (a.u.)
GCGTTACATACATCCTTATTATGTTGTTCATGTTTATAAACGGAGTCACCTAGTGCAG	8240 fluorescence intensity (a.u.)
CTCACCATTTCATTTTATTTTTCATTTTTCACCACAAATTCGGAGTCACCTAGTGCAG	9050 fluorescence intensity (a.u.)
CGGGGAAGGAGAGGGGCGTTAGGGAGGAGGGGCGCACAGACGGAGTCACCTAGTGCAG	16800 fluorescence intensity (a.u.)
GGGTGGAGCTGAACTGATGGGCCGAACTATGTATGGTTGGCGGAGTCACCTAGTGCAG	9030 fluorescence intensity (a.u.)
AACTATTTTTTTATGGGTTTGTTGTGTAGATCATGTAGCACGGAGTCACCTAGTGCAG	11100 fluorescence intensity (a.u.)
CTTTCTTATTGACTATTTTATTATTTGAGGTCATTTAGGGCGGAGTCACCTAGTGCAG	9310 fluorescence intensity (a.u.)
TTGACGCCGTTGACTTTTTAGTACATGTTTGACCATTCGTCGGAGTCACCTAGTGCAG	49900 fluorescence intensity (a.u.)
GACTTTAGTCAAAGTCATGTTGTTTCAAGTTTGACTAATTCGGAGTCACCTAGTGCAG	18800 fluorescence intensity (a.u.)
GCCTCGCCCTCGCGTCGTCACCTCTCGCCATGGCCCACTACGGAGTCACCTAGTGCAG	9950 fluorescence intensity (a.u.)
GGCGGCCAGATCCGGGGCTGGGGAGGCGACGGCGGCGGGGCGGAGTCACCTAGTGCAG	8710 fluorescence intensity (a.u.)
CAATCCATCAAACATGCAGTCAAGGTGTATTATTCAGTATCGGAGTCACCTAGTGCAG	9880 fluorescence intensity (a.u.)
TGTCTGGTCAACGCACAATTTCGGTCAGTAACTCCCTGGCCGGAGTCACCTAGTGCAG	9770 fluorescence intensity (a.u.)
GCATTCACTCCATCGCACCACTTCATGCCGCAAAATGTTTCGGAGTCACCTAGTGCAG	9970 fluorescence intensity (a.u.)
GACCTAGCTCTGCCCTTTCTTTCTGAAATAAATAATGCATCGGAGTCACCTAGTGCAG	8960 fluorescence intensity (a.u.)
TACCCCTCCGTTTCATATGATAAGTTGTTTGACTTTTTTTCGGAGTCACCTAGTGCAG	14300 fluorescence intensity (a.u.)
TTTGTGGGTGATGGTGGGTGGGAGTGGGATAGGGCGGCCCCGGAGTCACCTAGTGCAG	17000 fluorescence intensity (a.u.)
TTTTTTACCATGGGTCTTGCATTGAATTTTTCTTTTTTTTCGGAGTCACCTAGTGCAG	9890 fluorescence intensity (a.u.)
